Assay [1] can be described thus: inhibitors of TNFa-induced NFkB p65 translocation, primary screen, imaging, HUVEC, MLSMR starter and 10KST1 sets (AID 438;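 active means inhibition above 20% together with a positive visual image hit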;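 further: compound added about 3h40 before a 20 min TNFalpha stimulation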;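 on inhibition: signal is the nuclear over cytoplasmic p65 intensity ratio per well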). To be noted: HUVEC TNFa-induced p65 nuclear translocation; cell count: measured here: nuclei count (cytotoxicity indicator), at 2.08 µM; inhibition: at 2 µM, stronger effect = higher value, 0% TNFa-plus-vehicle, 100% no-TNFa wells.
The nature of assay [2]: inhibitors of mutant huntingtin aggregation, primary screen, imaging, exon1htt(103Q)mCFP cells, high-content imaging (AID 483;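 active means visual image review flags a hit and inhibition of aggregation exceeds 20%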;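 further: compound exposure lasted 3 days before fixation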;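 on nuclei count: percent of the per-plate median nuclei count of sample wells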). As to conditions: exon1htt(103Q)mCFP cell line, aggregate imaging, at 2 µM; inhibition of aggregation: stronger effect = higher value; nuclei count: measured here: cell count, toxicity.
A short description of assay [3]: inhibitors of E-selectin induction by TNFa, primary screen, imaging, HUVEC, immunofluorescence, MLSMR starter and 10KST1 sets (AID 487;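 active means visually confirmed hit in the image check and inhibition above 20%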;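 on inhibition: signal is fraction of cell area covered by stained E-selectin grains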;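 on nuclei count: 100% = median nuclei count of all wells on the same plate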). As to conditions: HUVEC TNFalpha-induced E-selectin immunofluorescence imaging, at 2 µM; inhibition: stronger effect = higher value; nuclei count: measured here: cell number, toxicity.
The target in assay [4] is Voltage-gated potassium channel subunit beta-2 (Rattus norvegicus) (UniProt P62483). Kind of assay: KvBeta enzyme negative modulators, primary screen, biochemical, NADPH fluorescence (AID 622;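 active means fluorescence slope higher than the sample average by over 3 SD, cut at about -0.22 in these data, passing the limit was not always enough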;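 further: slope of raw intensity against log time taken from 70 to 1610 s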). As to conditions: recombinant KvBeta, 4-cyanobenzaldehyde reduction, at 10 µM, stronger effect = higher value.
Sequence of Voltage-gated potassium channel subunit beta-2 (Rattus norvegicus) (P62483 whole entry, looked up): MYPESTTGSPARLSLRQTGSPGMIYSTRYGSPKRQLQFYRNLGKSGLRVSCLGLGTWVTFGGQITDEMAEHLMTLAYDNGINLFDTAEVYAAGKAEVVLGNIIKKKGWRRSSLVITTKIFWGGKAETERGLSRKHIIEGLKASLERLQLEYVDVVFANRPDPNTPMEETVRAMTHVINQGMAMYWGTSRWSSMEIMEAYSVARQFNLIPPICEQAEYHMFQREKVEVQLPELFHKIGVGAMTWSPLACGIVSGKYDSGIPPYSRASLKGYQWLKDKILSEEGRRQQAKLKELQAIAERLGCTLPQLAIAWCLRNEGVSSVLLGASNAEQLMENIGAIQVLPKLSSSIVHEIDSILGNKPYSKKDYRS
Assay [5] shares this target. Kind of assay: KvBeta positive modulators, primary screen, biochemical, NADPH fluorescence (AID 623;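 active means NADPH fluorescence slope more negative than the mean of all samples by about 3 SD, 99.7% confidence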;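 further: fluorescence intensity change per second fitted from 20 to 320 s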). As to conditions: Recombinant KvBeta, NADPH fluorescence decrease slope, 10 min; at 10 µM; stronger effect = lower value.
For assay [6], the target named is Alpha-2C adrenergic receptor (Homo sapiens) (UniProt P18825). Kind of assay: modulators of alpha2C/GIRK thallium flux, primary screen, cell-based, HEK293 alpha2C/GIRK1/2 (AID 624).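 Further: slope of fluorescence ratio to pre-addition baseline per second over 15 to 24 s.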 As to conditions: thallium flux BTC fluorescence, at 10 µM, actives lie on both sides.
Sequence of Alpha-2C adrenergic receptor (Homo sapiens) (P18825 whole entry, looked up): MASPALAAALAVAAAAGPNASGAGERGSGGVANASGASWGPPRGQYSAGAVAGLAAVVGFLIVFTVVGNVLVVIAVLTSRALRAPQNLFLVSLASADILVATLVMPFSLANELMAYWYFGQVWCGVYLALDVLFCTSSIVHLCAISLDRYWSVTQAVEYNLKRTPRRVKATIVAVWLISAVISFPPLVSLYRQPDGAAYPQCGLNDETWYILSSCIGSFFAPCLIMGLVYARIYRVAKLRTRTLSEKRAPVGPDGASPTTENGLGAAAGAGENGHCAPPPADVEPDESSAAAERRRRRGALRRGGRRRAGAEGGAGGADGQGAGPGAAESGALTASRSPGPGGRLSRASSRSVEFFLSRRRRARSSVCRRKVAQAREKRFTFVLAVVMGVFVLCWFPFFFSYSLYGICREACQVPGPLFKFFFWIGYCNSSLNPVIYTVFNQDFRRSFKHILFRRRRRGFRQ
Assay [7] is described as follows: inhibitors of Sendai virus-induced IRF3 signaling, primary screen, TLR/RLR signaling modifier project, cell-based, Sendai virus stimulus, luciferase, 10K MLSCN set (AID 602276;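 active means inhibition at or above 50% at 10 µM; inactive means inhibition below 50%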;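 further: firefly luciferase from ISG56 promoter only with Renilla not read in this screen; 0% = Sendai virus plus DMSO and 100% = medium plus DMSO without virus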). As to conditions: HEK293 RL24 IRF3 luciferase reporter, at 10 µM, stronger effect = higher value. A general note: A reporter such as luciferase makes a cellular process visible.
Assay [8] is described as follows: inhibitors of poly I:C-induced TLR3 signaling, primary screen, cell-based, poly I:C stimulus, luciferase, 10K MLSCN set (AID 602277;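 active means inhibition of the reporter signal at or above 50%; inactive means inhibition below 50%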). As to conditions: HEK293-TLR3 RL24 IRF3 luciferase reporter, at 10 µM, stronger effect = higher value.

Molecules are shown by their SMILES. Activity calls are given as the source filed them.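 How the source made its calls, unless noted: active means fluorescence slope after compound addition differing from the mean of all screened samples at 99.7% confidence, in either direction; inactive means the rest.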

One may read the inhibition as the change of the read-out against control, counted positive when it falls.

Regarding `Cc1onc(-c2ccccc2Cl)c1C(=O)NCc1cccnc1`, the cell count in assay [1] was 700. Moreover, the inhibition in assay [1] was 1% (inactive); in assay [3], 8.5% (inactive); in assay [7], 17.8% (inactive); in assay [8], 19.3% (inactive). In addition, in assay [2], the inhibition of aggregation was 8.2% (inactive). In addition, the nuclei count was 97.9% in assay [2] and 92.3% in assay [3]. In addition, the fluorescence slope in assay [4] was -0.523 (inactive). In addition, in assay [5], the NADPH fluorescence slope is 1.3e-05 (inactive). In addition, in assay [6], the slope was 0.00593 (inactive).
Turning to `O=C(CCC(=O)N1CCc2ccccc2C1)N1CCN(S(=O)(=O)c2ccccc2)CC1`, the cell count in assay [1] was 361. Further, the inhibition is -2.5% (inactive) in assay [1], -14.3% (inactive) in assay [3], -9.4% (inactive) in assay [7] and 5.93% (inactive) in assay [8]. Further, the inhibition of aggregation in assay [2] is -6.9% (inactive). The figures for the nuclei count in assay [2] and in assay [3] were 131% and 102%, respectively. Besides, in assay [4], the fluorescence slope was -0.45 (inactive). Also, in assay [5], the NADPH fluorescence slope was -1.8e-05 (inactive). Further, the slope in assay [6] is 0.00506 (inactive).
For `COc1ccc2nc(NC(=O)C3CCCN(S(=O)(=O)c4cccc5nsnc45)C3)sc2c1` (stereo not drawn), the cell count in assay [1] was determined as 607. In addition, the inhibition in assay [1] was -3.9% (inactive); in assay [3], 2% (inactive); in assay [7] it was -3.68% (inactive); in assay [8] it was -37.1% (inactive). Also, the inhibition of aggregation in assay [2] is -14% (inactive). In addition, the nuclei count was 113% in assay [2] and 122% in assay [3]. In addition, the fluorescence slope in assay [4] is -0.455 (inactive). In assay [5], the NADPH fluorescence slope is 3.3e-05 (inactive). The slope in assay [6] was 0.00595 (inactive).
With `CCCCc1n[nH]c2c1C(=O)CC(C)(C)C2`, the cell count in assay [1] worked out at 712. Besides, the inhibition in assay [1] was -28.4% (inactive); in assay [3], -75.3% (inactive); in assay [7], 3.68% (inactive); in assay [8], 19.2% (inactive). Further, in assay [2], the inhibition of aggregation was 3.8% (inactive). Moreover, the figures for the nuclei count in assay [2] and in assay [3] were 113% and 120%, respectively. Besides, the fluorescence slope in assay [4] is -0.449 (inactive). Further, in assay [5], the NADPH fluorescence slope was -4.7e-05 (inactive). Besides, in assay [6], the slope is 0.00506 (inactive).
As for `COc1ccc(-c2noc(CCCC(=O)O)n2)cc1`, in assay [1], the cell count turned out to be 696. The inhibition in assay [1] was -7.8% (inactive); in assay [3], -54.3% (inactive); in assay [7], 35% (inactive); in assay [8], 86.3% (active). The inhibition of aggregation in assay [2] was -3.1% (inactive). Further, the nuclei count is 125% in assay [2] and 107% in assay [3]. In addition, the fluorescence slope in assay [4] was -0.341 (inactive). The NADPH fluorescence slope in assay [5] was 1.2e-05 (inactive). In addition, the slope in assay [6] is 0.00595 (inactive).
As to `Cc1cc(C(=O)OCC(=O)N2c3ccccc3CC2C)c(C)o1` (stereo not drawn), the cell count in assay [1] amounted to 733. In addition, the inhibition in assay [1] was -9.6% (inactive); in assay [3], -49.5% (inactive); in assay [7], -14.2% (inactive); in assay [8], -2.49% (inactive). For the same compound, the inhibition of aggregation in assay [2] was 3.2% (inactive). For the same compound, the nuclei count was 85.1% in assay [2] and 111% in assay [3]. In assay [4], the fluorescence slope is -0.425 (inactive). The NADPH fluorescence slope in assay [5] was 2.6e-05 (inactive). In assay [6], the slope is 0.00532 (inactive).
Take `CC(NC(=O)COc1ccccc1)C(=O)NC1=NCCS1` (stereo not drawn): the cell count in assay [1] was found to be 356. The inhibition is 2% (inactive) in assay [1], -85.5% (inactive) in assay [3], 14.4% (inactive) in assay [7] and 20.3% (inactive) in assay [8]. The inhibition of aggregation in assay [2] was 8.1% (inactive). The figures for the nuclei count in assay [2] and in assay [3] were 104% and 128%, respectively. Besides, the fluorescence slope in assay [4] was -0.35 (inactive). For the same compound, in assay [5], the NADPH fluorescence slope is -2.2e-05 (inactive). Further, in assay [6], the slope is 0.00548 (inactive).
For the compound `COc1ccc(C2C(C(=O)N3CCC(C)CC3)c3ccccc3C(=O)N2C)cc1` (stereo not drawn), the cell count in assay [1] amounted to 475. For the same compound, the inhibition is -3.8% (inactive) in assay [1], -17.4% (inactive) in assay [3], -9.25% (inactive) in assay [7] and 12.2% (inactive) in assay [8]. Moreover, the inhibition of aggregation in assay [2] was 12.4% (inactive). The nuclei count stood at 91.5% in assay [2] and 101% in assay [3]. Further, the fluorescence slope in assay [4] is -0.54 (inactive). For the same compound, the NADPH fluorescence slope in assay [5] was -1.3e-05 (inactive). The slope in assay [6] was 0.00505 (inactive).
As for `Oc1ccccc1-c1nnc(COc2ccc(Cl)cc2Cl)o1`, in assay [1], the cell count was 766. Further, the inhibition was -8.5% (inactive) in assay [1], -23.4% (inactive) in assay [3], -0.185% (inactive) in assay [7] and -1.08% (inactive) in assay [8]. Moreover, the inhibition of aggregation in assay [2] is -1.7% (inactive). In addition, the nuclei count in assay [2] is 127%; in assay [3], 113%. Moreover, in assay [4], the fluorescence slope is -0.54 (inactive). For the same compound, the NADPH fluorescence slope in assay [5] was -2.9e-05 (inactive). For the same compound, the slope in assay [6] is 0.00718 (inactive).
Turning to `Cc1cc(=O)n2nc(N3CCC(C(=O)N4CCN(Cc5ccccc5)CC4)CC3)sc2n1`, the cell count in assay [1] came to 450. The inhibition in assay [1] is -1% (inactive); in assay [3], -31.7% (inactive); in assay [7], 7.85% (inactive); in assay [8], 3.68% (inactive). Besides, the inhibition of aggregation in assay [2] was -0.2% (inactive). In addition, the nuclei count in assay [2] was determined as 113%; in assay [3], 103%. Moreover, the fluorescence slope in assay [4] is -0.329 (inactive). In addition, the NADPH fluorescence slope in assay [5] is -5.5e-05 (inactive). For the same compound, the slope in assay [6] was 0.00533 (inactive).
Take `O=C(CSc1nnc(Cn2c(=O)sc3ccccc32)n1-c1ccccc1)NCC1CCCO1` (stereo not drawn): in assay [1], the cell count came to 525. Further, the inhibition in assay [1] was -6.2% (inactive); in assay [3], -19.9% (inactive); in assay [7], 12% (inactive); in assay [8], 37.7% (inactive). For the same compound, the inhibition of aggregation in assay [2] was 1.1% (inactive). For the same compound, the nuclei count in assay [2] is 106%; in assay [3], 116%. The fluorescence slope in assay [4] was -0.583 (inactive). The NADPH fluorescence slope in assay [5] is -2.3e-05 (inactive). Further, the slope in assay [6] was 0.00648 (inactive).
In the case of `CC(=O)NCCc1nc2ccccc2[nH]1`, in assay [1], the cell count is 736. Further, the inhibition in assay [1] is -4.3% (inactive); in assay [3], -6.5% (inactive); in assay [7], 12.7% (inactive); in assay [8] it was 33.6% (inactive). Moreover, the inhibition of aggregation in assay [2] is -14% (inactive). Besides, the nuclei count in assay [2] worked out at 114%; in assay [3], 106%. For the same compound, the fluorescence slope in assay [4] is -0.553 (inactive). Further, the NADPH fluorescence slope in assay [5] was -2.7e-05 (inactive). The slope in assay [6] is 0.00636 (inactive).
For `Cc1ccc(N2C(=O)c3oc4ccccc4c(=O)c3C2c2cccc(O)c2)nc1` (stereo not drawn), the cell count in assay [1] was determined as 752. The inhibition was 6.1% (inactive) in assay [1], -6.3% (inactive) in assay [3], 11% (inactive) in assay [7] and 14.6% (inactive) in assay [8]. Further, the inhibition of aggregation in assay [2] is -1.9% (inactive). Moreover, the nuclei count stood at 64.5% in assay [2] and 66.8% in assay [3]. Also, the fluorescence slope in assay [4] was -0.589 (inactive). In addition, the NADPH fluorescence slope in assay [5] was -3.8e-06 (inactive). In addition, the slope in assay [6] was 0.00643 (inactive).

The record behind these values is PubChem BioAssay.
